Screens as filed in PubChem.
An excerpt weighted towards active compounds, which were near 4.1% of everything screened.
ssDAF12 agonist – S. stercoralis DAF-12 nuclear receptor activators, primary screen, cell-based, luminescence, HEK293, GRIP1 co-expression, lit1-tk-luc | Nuclear hormone receptor DAF-12 (Strongyloides stercoralis) | HEK293 ssDAF-12/GRIP1 lit1-tk-luc reporter; % of 3 µM dafachronic acid response | activation, % at 6.8 µM | 370,000 tested, 1% active;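 active = activation above the mean over all tested compounds plus 3 SD, cut at about 0.9% in these data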;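 also: 0% = DMSO-only wells and 100% = 3 µM delta7-dafachronic acid wells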
hgDAF12 agonist – H. glycines DAF-12 receptor agonists, primary screen, cell-based, luminescence, HEK293, GAL4 fusion, UAS-luciferase. Nuclear hormone receptor DAF-12 (Heterodera glycines), GAL4 fusion. 370,000 tested, 1.8% active. HEK293 GAL4-hgDAF12 UAS-luciferase reporter, agonist luminescence; normalized to butyrate control. activation, % at 6.8 µM. AID 687014, 2013;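 active = activation above a cutoff set at the mean of all screened compounds plus 3 SD, cut at about 10% in these data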;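 also: 0% = DMSO wells and 100% = sodium butyrate wells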
DAX1 inh-1 – DAX1 (NR0B1) inhibitors, primary screen, cell-based, HEK293, Gal4-DAX1, luciferase luminescence | Nuclear receptor subfamily 0 group B member 1 (Homo sapiens), P51843 | HEK293 Gal4-DAX1 luciferase reporter | inhibition, % at 6.75 µM | 340,000 tested, 0.99% active | AID 504766, 2011;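 active = inhibition above the mean over all tested compounds plus 3 SD, cut at about 4.2% in these data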;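 also: 0% = DAX1-transfected cells with DMSO and 100% = empty-vector control cells with DMSO; inhibition shows as a rise in luminescence from relieved DAX1 repression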
Target sequence (P51843 207-470 limits assumed): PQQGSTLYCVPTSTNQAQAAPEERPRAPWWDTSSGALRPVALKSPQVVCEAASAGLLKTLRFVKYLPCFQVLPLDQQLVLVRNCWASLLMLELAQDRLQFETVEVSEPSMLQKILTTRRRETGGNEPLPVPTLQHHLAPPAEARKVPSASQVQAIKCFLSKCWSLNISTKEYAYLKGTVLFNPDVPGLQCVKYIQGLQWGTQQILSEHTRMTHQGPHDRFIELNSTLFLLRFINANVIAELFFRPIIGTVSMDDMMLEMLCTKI
DAX1 inh-2 – DAX1 (NR0B1) inhibitors on StAR promoter, primary screen, cell-based, luminescence, SF-1 (NR5A1), full-length DAX-1; 370,000 tested, 1.1% active; HEK293T StAR-luciferase reporter, SF-1/DAX-1 repression relief; inhibition, % at 6.8 µM; AID 652010, 2013;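 active = inhibition above the mean over all tested compounds plus 3 SD, cut at about 3.6% in these data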;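 also: 0% = DAX-1 cells with DMSO and 100% = cells lacking DAX-1 with DMSO; higher inhibition means more luminescence from relief of DAX-1 repression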
hcDAF-12 act – H. contortus DAF-12 nuclear receptor activators, primary screen, cell-based, luminescence, HEK293, lit1-tk-luc reporter. HEK293 hcDAF-12 lit1-tk-luc reporter; 0% DMSO, 100% Δ7-dafachronic acid. activation, % at 6.8 µM. 370,000 tested, 1.4% active;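 active = activation above the mean of all tested compounds plus 3 SD, cut at about 5.5% in these data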;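 also: 100% = response to 3 µM Δ7-dafachronic acid high control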
* hit, by the source's call; . = no result given.

SMILES | ssDAF12 agonist | hgDAF12 agonist | DAX1 inh-1 | DAX1 inh-2 | hcDAF-12 act
Cc1sc(NC(=O)c2ccccc2F)c(CN2CCCCC2)c1C | -0.7 | 8.5 | -0.9 | 0.7 | 6.2*
Cc1ccccc1N(CC(=O)NC1CCCCC1)C(=O)CCCC(=O)Nc1ccccn1 | -1.0 | -1.3 | 5.0* | -0.2 | -3.3
Nc1ccc2c(c1)C(=O)c1ccccc1-2 | -1.3 | 0.0 | 6.1* | 0.2 | -1.1
COC(=O)c1ccc2nc(-c3ccco3)c(Cc3ccccc3OC)n2c1 | 1.3* | 6.0 | . | -1.9 | 2.4
CC(=O)O[C@@H]1C=C[C@@H](C#Cc2ccc(C(C)(C)C)cc2)O[C@@H]1COC(=O)NC(C)C | -0.9 | -2.0 | . | -0.5 | -0.4
C[C@H]1CN([C@@H](C)CO)C(=O)CCCn2nncc2CO[C@H]1CN(C)C(=O)c1ccc2ccn(C)c2c1 | -0.3 | -3.5 | 0.0 | 0.2 | 1.8
Nc1[nH]c(C(=O)c2ccccc2)c(-c2ccccc2Cl)c1C(=O)NCCc1c[nH]c2ccccc12 | -0.5 | 0.4 | . | -0.7 | -1.8
CCCN(C(=O)CSCc1ccc(Cl)cc1)c1c(N)n(Cc2ccccc2)c(=O)[nH]c1=O | -0.6 | -1.1 | 0.2 | -1.0 | -1.4
COc1ccc(CNC(=O)Cc2ccc(NC(=O)C3=C(C)OCCS3)cc2)cc1 | -0.4 | 11.1* | -0.1 | -2.3 | 1.9
S=C1c2ccccc2CN1c1ccccc1 | -1.1 | 5.1 | 1.2 | 0.0 | 6.0*
CN(C(=O)c1cc(C(=O)N(C)c2ccccc2)cc([N+](=O)[O-])c1)c1ccccc1 | -1.7 | 0.5 | 4.3* | -0.7 | -3.0
COc1cccc(NC(=O)c2cccc(OC)c2OC)c1 | -0.1 | 12.3* | 0.9 | 1.6 | 0.1
O=C(CSc1nnc(-c2ccccn2)n1-c1ccccc1)c1ccc(Cl)c(Cl)c1 | -0.6 | 2.4 | . | 1.2 | -0.1
Cc1occc1-c1nc(-c2ccncc2)no1 | -1.4 | 7.0 | -0.1 | 0.2 | -0.6
CCC(=O)NC(=S)Nc1cccc(NC(=O)c2ccco2)c1 | -1.1 | -1.5 | -1.1 | -0.8 | -2.9
O[C@@H](Cc1ccccc1)[C@@H](/C=C/c1ccccc1)N(Cc1ccccc1)Cc1ccccc1 | 0.3 | 2.5 | . | 0.6 | 0.4
CN(C)C(CNC(=O)c1ccc2ccccc2n1)c1ccccc1 (centres undefined) | -0.6 | -0.3 | -0.6 | 0.5 | -0.4
CCC1(c2ccccc2)SC(N)=NC1=O (centres undefined) | -0.8 | 1.9 | 6.6* | -0.2 | -0.3
CNc1cnc(-c2ccc(F)c(F)c2F)cn1 | 0.5 | 12.1* | . | 3.8* | 1.9
CCOc1ccc2cc(C3CC(c4ccco4)=NN3S(C)(=O)=O)c(Cl)nc2c1 (centres undefined) | -1.2 | -4.0 | -0.1 | -0.8 | -1.2
O=C(NCc1ccncc1)c1csc([C@@H]2O[C@H](CO)[C@@H](O)[C@H]2O)n1 | -1.0 | 1.9 | . | -0.1 | -0.9
Cc1ccc(Cl)c(OCC(=O)OCC(=O)c2ccc[nH]2)c1 | -1.2 | 1.3 | 0.2 | -0.6 | -0.4
Cc1cc(O)c(NC(=O)c2ccc(Br)o2)cc1C | 2.1* | 13.1* | 0.3 | 1.4 | 5.8*
Cc1ccc(CSc2ncn(-c3ccccc3)n2)cc1 | -1.2 | 1.2 | 4.2* | 0.2 | 1.6
COc1ccc(Cl)cc1NC(=O)COC(=O)Cc1cc(OC)c(OC)c(OC)c1 | 2.8* | -0.1 | -0.7 | -1.0 | -0.3
SMILES | ssDAF12 agonist | hgDAF12 agonist | DAX1 inh-1 | DAX1 inh-2 | hcDAF-12 act
O=C(CCCCC(=O)Nc1c(I)cc(I)c(C(=O)O)c1I)Nc1c(I)cc(I)c(C(=O)O)c1I | 1.9* | -1.7 | -0.7 | 0.3 | 0.4
O=C(O)c1ccc(Cl)c(S(=O)(=O)NCc2ccco2)c1 | -0.7 | -0.4 | 0.0 | -0.1 | -0.8
O=C(c1ccc2ncsc2c1)N1CCN(c2cccc(C(F)(F)F)c2)CC1 | -1.3 | 6.2 | -2.1 | -4.7 | -1.6
COc1cc(CNc2ccc(N3CCN(C(C)=O)CC3)cc2)ccc1OCc1ccc(F)cc1 | -1.5 | 11.2* | -0.3 | -1.1 | -0.8
Nc1ccccc1-c1nc2ccccc2[nH]1 | -0.6 | 11.4* | 2.5 | 4.0* | 2.1
CCCC(=O)Nc1ccc(C(=O)COC(=O)C2CC2)cc1 | -0.9 | 4.1 | 0.4 | 2.0 | 0.1
CCCCCCCCN1C(=O)[C@H](CC(=O)NCc2cccc3ccccc23)C[C@@]2(C(=O)OC)CC(C)(C)CC=C12 | -1.2 | -0.7 | . | 0.9 | 0.3
N#C/C(=N\Nc1ccccc1)C(=N)N1CCCCC1 | 0.8 | 12.2* | 2.5 | 2.6 | 2.8
CCCNC(=O)/C=C/c1ccc(C(C)C)cc1 | -1.0 | 6.9 | 5.0* | 1.1 | 0.2
CN1CCCC1CCNc1ccc2oc3ccccc3c(=O)c2c1 (centres undefined) | 0.0 | 7.8 | . | 2.1 | 2.6
CCOC(=O)C1=NN(c2cccc(Cl)c2)C2=NC(C)=C(C(=O)OC)C(c3cccs3)N12 (centres undefined) | -1.9 | 2.1 | 5.6* | -0.3 | 0.5
CSc1ccc(OC2(C)CCN(Cc3ccc(-c4ccccn4)cc3)C2)cc1 (centres undefined) | -0.4 | 3.0 | . | 0.0 | -0.9
COc1cccc(C2=NN(C(=O)c3cccs3)C(O)(C(F)(F)F)C2)c1 (centres undefined) | -1.8 | 3.4 | 0.9 | -0.8 | -1.5
O=[N+]([O-])c1cccc(C2Nc3cccc4cccc(c34)N2)c1 | -1.4 | 0.7 | 1.0 | 0.6 | -2.3
Cn1c2ccccc2c2nnc(SCCN3CCOCC3)nc21 | 0.2 | 3.2 | 0.1 | 0.3 | 6.3*
Cc1ccc(S(=O)(=O)N(C)CC(=O)NCC(=O)Nc2ccc(F)c(F)c2F)cc1 | -0.8 | -1.0 | 4.7* | -1.4 | -0.2
CC(NC(=O)C(C)N1CCN(S(=O)(=O)c2ccccc2)CC1)c1ccccc1 (centres undefined) | -1.5 | 0.1 | -0.4 | -0.2 | -0.8
CN(C)C(=O)C(=O)c1c(-c2ccccc2)cc2ccccn12 | -1.4 | -3.5 | 1.0 | 1.0 | -1.9
N/C(Cc1cccc2ccccc12)=N\OC(=O)c1cccs1 | . | . | 0.8 | . | .
O=c1cc(-c2ccc(O)c(O)c2)oc2c1ccc1ccccc12 | -1.9 | -2.2 | -1.0 | -1.2 | -1.6
Clc1ccccc1CSc1ncn(-c2ccccc2)n1 | 0.1 | 11.3* | 4.2 | 2.2 | 4.7
Nn1c(SCC(=O)Nc2ccc(S(=O)(=O)Nc3nccs3)cc2)nnc1-c1ccco1 | -1.6 | 0.7 | . | 0.2 | -2.0
C/C(=N\NC(=O)c1c[nH]c2ccccc12)c1ccc(C)o1 | 2.7* | 5.6 | 1.8 | 2.1 | 5.7*
CCCCN(C)C(=O)c1ccc2c(c1)N(CC)C(=O)c1ccccc1S2=O (centres undefined) | -0.9 | -1.4 | 4.7* | 0.2 | -0.7
CN1CCN(/N=C/c2ccc(OCc3ccccc3)cc2)CC1 | 0.2 | 8.0 | 6.0* | 0.3 | 3.4
COc1ccc2[nH]c3c(=O)n(CCCN4CCOCC4)cnc3c2c1 | -0.7 | -0.6 | 6.2* | 0.0 | -1.2
Cc1ccc2c(c1)C(N1CCCC1=O)CC(c1ccco1)N2 (centres undefined) | 0.3 | 10.7* | 0.7 | 3.2 | 5.7*
CC(C)N1CCCC(C)(C(=O)Nc2nc3ccccc3n2C)C1 (centres undefined) | -0.6 | 3.2 | . | -0.2 | 0.9
